{"source": "PubChem BioAssay AID2015", "about": "(National Center for Advancing Translational Sciences (NCATS), 2009)", "note": "The other results are listed elsewhere or left out. Results filed as inconclusive are left out. Unmarked numbers belong to inactive results. Active and inactive are the calls of the source. Calls come from the whole dose curve; as a rule, active = well fitted inhibition curve with a large enough effect; inconclusive = small, poorly fitted or top-dose-only effect; inactive = flat fitted curve, though single readings scatter."}
{"molecular_target": "Galactokinase (Homo sapiens) (UniProt P51570)", "sequence (P51570 whole entry, looked up)": "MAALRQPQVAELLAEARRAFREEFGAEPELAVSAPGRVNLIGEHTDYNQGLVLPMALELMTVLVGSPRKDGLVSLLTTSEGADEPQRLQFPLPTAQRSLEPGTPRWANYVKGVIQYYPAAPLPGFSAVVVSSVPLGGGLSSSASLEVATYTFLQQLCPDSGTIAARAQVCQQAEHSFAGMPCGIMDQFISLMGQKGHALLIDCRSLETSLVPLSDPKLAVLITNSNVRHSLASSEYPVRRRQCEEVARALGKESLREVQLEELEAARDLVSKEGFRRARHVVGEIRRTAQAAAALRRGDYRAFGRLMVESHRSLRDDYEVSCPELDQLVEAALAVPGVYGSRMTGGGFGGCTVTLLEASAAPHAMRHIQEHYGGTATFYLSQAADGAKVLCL", "assay": "Confirmation Assay for Inhibitors of Human Galactokinase (GALK)", "settings": "purified GALK, Kinase-Glo ATP depletion luminescence; series mostly up to 115 µM; activity, negative = inhibition: at the top concentration", "from_the_text": "NIH Molecular Libraries Probe Production Centers Network [MLPCN] NIH Chemical Genomics Center [NCGC] MLPCN Grant: R03 MH085689-01 Assay Submitter (PI): Kent Lai (University of Utah School of Medicine, 50 N Mario Capecchi Drive, Salt Lake City, UT 84132) NCGC Assay Overview Inherited deficiency of galactose-1-phosphate uridyltransferase (GALT) can result in a potentially lethal disorder called Classic Galactosemia (OMIM 230400). Several lines of evidence indicate that an elevated level of galactose-1-phosphate (gal-1-p), the product of galactokinase (GALK), is a major, if not sole, pathogenic mechanism in patients with classic galactosemia. Therefore, finding inhibitors of GALK is a potential novel therapy for this inherent metabolic disease and is the long term goal of this project. Active compounds observed in the qHTS GALK assay (AID: 1868) were cherry picked and re-screened for validation. GALK (provided by Kent Lai) was assayed using ATP and D-(+)-Galactose (Sigma-Aldrich cat# G0750) as substrates. Promega Kinase-Glo Plus (cat# V3774) technology was used to detect the residual ATP following kinetic reaction. Briefly, the Kinase-Glo Plus contains Ultra-Glo [1] luciferase and D-luciferin which generates a bioluminescence signal from the remaining ATP. Kinase reactions with and without GALK were used as negative and positive controls together with Protein Tyrosine Phosphatase CD45 inhibitor (EMD Bioscience cat# 540215) which is shown to inhibit GALK activity.\nNCGC Assay Protocol Summary: Three uL/well of ATP-buffer solution (35 uM ATP, 20mM HEPES pH8.0, 5 mM MgCl2, 60 mM NaCl, 1 mM DTT, 0.01% BSA final concentration) was dispensed into 1536-well, assay plates (Greiner, solid white medium-binding plates) with Aurora Discovery BioRAPTR Flying Reagent Dispenser (FRD; Beckton-Dickenson). Compound and control solution (23 nL) was transferred to the assay plate using the Kalypsys 1536-pin tool apparatus. One uL/well GALK-galactose solution (5 nM GALK, 100 uM galactose, 20 mM HEPES pH8.0, 5 mM MgCl2, 60 mM NaCl, 1 mM DTT, 0.01% BSA final concentration) was then added using the FRD yielding a total kinase reaction volume of 4 uL/ well. After 1 hour of room temperature incubation, 4 uL Kinase-Glo Plus reagent was added for a final assay volume of 8 uL/well. Luminescence was detected with the ViewLux plate reader (Perkin Elmer, Waltham, MA) after 2 min incubation using a 1 sec exposure time and 2x binning.", "units": {"activity, negative = inhibition": "%"}}
{"smiles": "COc1cccc2cc(-c3cc(=O)oc4cc(C)c(O)cc34)oc12", "activity, negative = inhibition": -8.9}
{"smiles": "CCS(=O)(=O)C1=NSC2=NC(=O)/C(=C\\c3ccc(OS(=O)(=O)c4ccccc4)cc3)C(=N)N21", "Potency": "26.6 µM (active)"}
{"smiles": "N#Cc1c(N2CCCCC2)nc(N)c2c(N)nc(SCC(=O)O)cc12", "Potency": "21.1 µM (active)"}
{"smiles": "CCOC(=O)c1c(C)[nH]c2c1-c1ccccc1C(=O)C2=O", "Potency": "1.68 µM (active)"}
{"smiles": "Oc1c(Cl)cc(Cl)c(Cl)c1Cc1c(O)c(Cl)cc(Cl)c1Cl", "Potency": "21.1 µM (active)"}
{"smiles": "N#C/C(=C(/O)Cc1cccc2ccccc12)c1nc2ccccc2s1", "Potency": "33.5 µM (active)"}
